High-throughput results (PubChem)
T cruzi growth-1: T. cruzi intracellular proliferation inhibitors, primary screen, cell-based, beta-gal Tulahuen parasites, NIH3T3 host, luminescence | T. cruzi beta-gal in NIH3T3, GalScreen luminescence, 90 h | inhibition, % at 8.34 µM | 77,000 tested, 5.9% active | AID 624255, 2012;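 active means mean inhibition above about 93%, with at least 55% of replicates each passing it, limit read from the data, passing the limit was not always enough; inconclusive means only one of those two conditions holds; inactive means neither condition holds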
Pf Dd2 inh: P. falciparum Dd2 growth inhibitors, primary screen, SYBR Green fluorescence, single dose replicates. 72 h; active compounds read low. 94,000 tested, 2.3% active. activity change, % at 10 µM. AID 1159554, 2015; in the data active means activity change below about -80%; inconclusive means no clear call, values can overlap the other calls
C diff HTS: C. difficile growth inhibitors, primary screen, HTS | 86,000 tested, 0.25% active | Clostridium difficile clinical isolate growth, OD600, 24 h; active compounds read low | growth activity, negative = inhibition, % at 16 µg/mL (by protocol);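 active means mean growth activity at or below -80% and every replicate also at or below -80%; inconclusive means mean at or below -80% but some replicate above -80%; inactive means mean growth activity above -80%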;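 further: 0% = DMSO wells and -100% = levofloxacin 16 µg/mL wells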
T cruzi growth-2: T. cruzi intracellular proliferation inhibitors, confirmation, cell-based, NIH3T3 host, beta-gal parasite, luminescence, cherry-pick; T. cruzi beta-gal in NIH3T3, GalScreen luminescence, 90 h; inhibition, % at 8.35 µM; 5,600 tested, 72% active; shares compounds with T cruzi growth-1; AID 651739, 2012;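 active means mean replicate inhibition above about 95% and at least 55% of replicates individually reaching it, limit read from the data; inconclusive means only one of the two criteria is met; inactive means neither criterion is met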
T cruzi growth-3: inhibitors of intracellular T. cruzi replication, confirmation, NIH3T3 host cells, beta-gal parasites, cherry-pick, set 2; AID 651740, 2012; inhibition, % at 2.09 µM; 5,600 tested, 21% active; shares compounds with T cruzi growth-1; T. cruzi beta-gal in NIH3T3, GalScreen luminescence, 90 h;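 active means mean inhibition above about 95%, with at least 55% of replicates also reaching it, limit read from the data; inconclusive means meets just one of the two conditions; inactive means meets neither condition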;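 further: plate controls were neutral control median for no effect and positive control median for full effect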
NIH3T3 tox: cytotoxicity in mouse NIH/3T3 fibroblasts, confirmation, cytotoxicity control for T. cruzi proliferation inhibitor project, cell-based, cherry-pick, single point | shares compounds with T cruzi growth-1 | NIH/3T3 viability, CellTiter-Glo ATP luminescence, 90 h | cytotoxicity (signal decrease), % at 8.35 µM | 5,600 tested, 14% active | AID 651742, 2012;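 active means mean signal decrease across replicates above about 35% based on untreated-well scatter, with enough replicates individually passing, limit read from the data; inconclusive means no rule stated though some were filed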;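 further: 0% = median of neutral control wells and 100% = median of positive control wells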
NIH3T3 tox 2: NIH/3T3 fibroblast cytotoxicity, confirmation, cytotoxicity control, cell-based, cherry-pick, single point, set 2; shares compounds with T cruzi growth-1; NIH/3T3 viability, CellTiter-Glo ATP luminescence, 90 h; inhibition, % at 24.9 µM; 5,600 tested, 56% active; AID 651744, 2012;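 active means mean loss of cell viability signal at or above a set limit, and enough replicates individually reaching it; inconclusive means meets only the mean limit or only the replicate share; inactive means meets neither condition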;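 further: 0% = median of neutral control wells and 100% = median of positive control wells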
* = called active by the depositor; ! = not active in a repeat. The list is not random: actives were taken first. Their share in the collection is about 6.8%.

Screening CCC(=O)N1CC[C@@H]2[C@@H](CO)Nc3ccc(-c4ccc(C(=O)N(C)C)cc4)cc3[C@@H]21 returned T cruzi growth-1 103.0*, Pf Dd2 inh -12.4, C diff HTS 3.6, T cruzi growth-2 104.0*, T cruzi growth-3 46.5, NIH3T3 tox -40.4 and NIH3T3 tox 2 -16.2.
`C[C@@H]1CN([C@@H](C)CO)S(=O)(=O)c2ccc(/C=C/c3ccccc3)cc2O[C@@H]1CN(C)C(=O)Nc1cccc(F)c1` gave T cruzi growth-1 126.6*, Pf Dd2 inh -54.1, C diff HTS 4.6, T cruzi growth-2 100.8*, T cruzi growth-3 104.6*, NIH3T3 tox inconclusive and NIH3T3 tox 2 29.1*.
N#Cc1cccc(-c2ccc(C3[C@@H]4CN(S(=O)(=O)Cc5ccccc5)C[C@H]3N4)cc2)c1 (stereo partly specified) was read as Pf Dd2 inh -26.7 and C diff HTS 29.6.
Screening C[C@@H]1CCCCO[C@H](CN(C)Cc2ccc(C(F)(F)F)cc2)[C@H](C)CN([C@H](C)CO)C(=O)c2cc(NC(=O)C3CCCCC3)ccc2O1 returned T cruzi growth-1 inconclusive, Pf Dd2 inh -37.2, C diff HTS -1.5, T cruzi growth-2 96.5*, T cruzi growth-3 110.1*, NIH3T3 tox -2.6 and NIH3T3 tox 2 14.5.
COc1ccc(S(=O)(=O)N[C@@H]2CC[C@H](CCNC(=O)c3ccccc3F)O[C@@H]2CO)cc1 was read as T cruzi growth-1 -60.2, Pf Dd2 inh -17.5 and C diff HTS 1.1.
Screening CO[C@H](CN(C)C(=O)C1CCOCC1)[C@H](C)CN(C(=O)Nc1ccc(C(F)(F)F)cc1)[C@H](C)CO returned T cruzi growth-1 113.5*, Pf Dd2 inh 12.4, T cruzi growth-2 104.2*, T cruzi growth-3 39.3, NIH3T3 tox 11.2 and NIH3T3 tox 2 44.9*.
For CCCNC(=O)N1CC2(C1)[C@@H](c1ccccc1)[C@H](CO)N2CC1CC1 the results were Pf Dd2 inh 11.6 and C diff HTS 5.2.
For CO[C@@H](CN(C)C(=O)c1ccccc1F)[C@H](C)CN([C@H](C)CO)S(=O)(=O)c1ccc(C)cc1 the results were T cruzi growth-1 13.1 and Pf Dd2 inh -11.3.
For C[C@@H]1CN([C@@H](C)CO)S(=O)(=O)c2ccc(C3=CCCC3)cc2O[C@H]1CN(C)Cc1ccncc1 the results were T cruzi growth-1 114.2*, Pf Dd2 inh -64.9, C diff HTS -3.8, T cruzi growth-2 96.8*, T cruzi growth-3 102.1*, NIH3T3 tox 50.0* and NIH3T3 tox 2 102.1*.
Screening COc1cccc(S(=O)(=O)N2CCCCN3[C@H](C2)[C@@H](c2ccc(C#CC(C)C)cc2)[C@@H]3CO)c1 returned T cruzi growth-1 81.5, Pf Dd2 inh -15.7 and C diff HTS 13.1.
C[C@@H]1CCCCO[C@H](CN(C)S(=O)(=O)c2ccccc2)[C@H](C)CN([C@H](C)CO)C(=O)c2cc(NC(=O)Cc3ccccc3)ccc2O1 was read as Pf Dd2 inh -61.1.
C[C@@H]1CN([C@H](C)CO)S(=O)(=O)c2ccc(C3=CCCC3)cc2O[C@@H]1CN(C)C(=O)Cc1ccncc1 was read as T cruzi growth-1 81.7, Pf Dd2 inh -49.3 and C diff HTS 2.0.
`COc1ccc2c3c([nH]c2c1)[C@@H](CO)N(C)CC31CN(C(=O)Nc2c(C)noc2C)C1` gave Pf Dd2 inh 9.4 and C diff HTS -1.0.
For O=C(NC1CCCC1)N1CCCCN2[C@H](CO)[C@H](c3ccc(/C=C/c4ccccc4)cc3)[C@H]2C1 the results were T cruzi growth-1 110.3*, Pf Dd2 inh -36.0, C diff HTS 56.0, T cruzi growth-2 100.4*, T cruzi growth-3 116.6*, NIH3T3 tox 23.8 and NIH3T3 tox 2 103.9*.
`CO[C@H]1CN(C)C(=O)c2cc(NS(=O)(=O)c3cccc(F)c3)ccc2OC[C@@H](C)N(Cc2cc(F)ccc2F)C[C@H]1C` gave T cruzi growth-1 inconclusive, Pf Dd2 inh -33.3, C diff HTS 10.6, T cruzi growth-2 110.5*, T cruzi growth-3 76.4, NIH3T3 tox -7.9 and NIH3T3 tox 2 52.2*.
`O=C(c1cccc(F)c1)N1CCCCN2[C@H](CO)[C@H](c3ccc(-c4ccccc4)cc3)[C@@H]2C1` gave T cruzi growth-1 101.6*, Pf Dd2 inh -7.5, C diff HTS 2.9, T cruzi growth-2 113.3*, T cruzi growth-3 89.4, NIH3T3 tox 16.1 and NIH3T3 tox 2 11.3.
`C[C@H](NC(=O)C[C@@H]1CC[C@@H](NC(=O)Nc2ccc3c(c2)OCO3)[C@@H](CO)O1)c1ccccc1` gave T cruzi growth-1 39.9 and Pf Dd2 inh 1.1.
COc1ccc(NC(=O)Nc2ccc3c(c2)C(=O)N([C@@H](C)CO)C[C@H](C)[C@H](CN(C)C(=O)Cc2ccccc2)OCCCC[C@H](C)O3)cc1 was read as T cruzi growth-1 inconclusive, Pf Dd2 inh -65.7, C diff HTS -6.2, T cruzi growth-2 111.7*, T cruzi growth-3 -3.9, NIH3T3 tox -10.0 and NIH3T3 tox 2 2.7.
`CCCC#Cc1cnc2c(c1)C(=O)N([C@H](C)CO)C[C@@H](C)[C@H](CN(C)Cc1ccccc1F)O2` gave T cruzi growth-1 51.0, Pf Dd2 inh -47.9 and C diff HTS -2.9.
Screening CN(C)C(=O)c1ccc(-c2ccc3c(c2)[C@@H]2[C@@H](CCN2C(=O)Cc2ccccn2)[C@H](CO)N3C)cc1 returned T cruzi growth-1 103.6*, Pf Dd2 inh -66.7, C diff HTS 3.4, T cruzi growth-2 104.3*, T cruzi growth-3 61.6, NIH3T3 tox -23.0 and NIH3T3 tox 2 5.5.
CN(C)C(=O)c1cccc(-c2ccc3c(c2)[C@H]2[C@H](CCN2C(=O)C2CCCC2)[C@H](CO)N3)c1 was read as Pf Dd2 inh -75.3 and C diff HTS -1.6.
Screening C[C@@H]1CN([C@@H](C)CO)S(=O)(=O)c2ccc(Br)cc2O[C@H]1CN(C)Cc1ccccn1 returned T cruzi growth-1 106.7*!, Pf Dd2 inh 19.5, C diff HTS 2.3, T cruzi growth-2 88.7, T cruzi growth-3 17.3, NIH3T3 tox 4.6 and NIH3T3 tox 2 52.7*.
CNC(=O)C[C@@H]1CC[C@H]2[C@@H](COc3ccc(NC(=O)Nc4ccc(F)cc4)cc3C(=O)N2C)O1 was read as T cruzi growth-1 10.2, Pf Dd2 inh -2.1 and C diff HTS -11.4.
